# Where “and” joins values, the source holds several entries; their conditions need not be identical. Equal values may be shown once. About 6,900 (2%) of roughly 340,000 compounds were called active. Cut-off read from the data, not from the text of the source: active = inhibition above about 30%; inactive = below that, where a call was filed. This excerpt belongs to a sample that is enriched for actives. Some compounds were tested as several samples or in several runs, with calls that do not always agree.
# Target: D(2) dopamine receptor (Homo sapiens) (UniProt P14416)
# Sequence (P14416 whole entry, looked up): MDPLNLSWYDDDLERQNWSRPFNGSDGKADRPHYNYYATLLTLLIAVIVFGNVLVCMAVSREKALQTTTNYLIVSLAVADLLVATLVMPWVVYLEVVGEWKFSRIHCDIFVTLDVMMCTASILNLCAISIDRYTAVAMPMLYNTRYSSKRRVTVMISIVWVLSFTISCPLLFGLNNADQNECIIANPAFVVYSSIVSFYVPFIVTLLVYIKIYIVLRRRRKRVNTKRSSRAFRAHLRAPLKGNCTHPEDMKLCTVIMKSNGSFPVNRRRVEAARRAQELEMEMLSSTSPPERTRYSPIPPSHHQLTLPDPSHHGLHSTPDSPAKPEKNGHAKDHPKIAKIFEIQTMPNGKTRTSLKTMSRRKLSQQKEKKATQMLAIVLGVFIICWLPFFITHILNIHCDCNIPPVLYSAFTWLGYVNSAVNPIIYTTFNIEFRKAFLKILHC
# Assay: HTS Assay for Allosteric Antagonists of the Human D2 Dopamine Receptor: Primary Screen for Antagonists; note: 0% is about no effect
# Settings: HEK293 TREx D2 cells, calcium flux, dopamine EC80; at 10 µM; stronger effect = higher value
# Procedure, shortened: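 Read-out: kinetic calcium fluorescence (1 cycle/s) in inducible HEK293 T-REx D2 cells after an EC80 dopamine addition that followed 180 s compound preincubation. Loss of the dopamine response indicates antagonism.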
row,SMILES,inhibition
1,O=C1c2oc3ccccc3c(=O)c2C(c2cccc(O)c2)N1c1ccccn1 (stereo not drawn),30.8% (active)
2,Cc1ccc(-c2c[n+](CC(=O)Nc3ccccc3)c3n2CCC3)cc1,7.8% (inactive)
3,COc1cc(OC)c2ccc(=O)oc2c1C(CCN1CCN(c2ccccc2)CC1)c1ccc2c(c1)OCO2 (stereo not drawn),94% (active)
4,COc1cccc(NC(=O)CN(C)CC(=O)c2c(N)n(Cc3ccccc3)c(=O)n(C)c2=O)c1,-15.4% (inactive)
5,O=C(NNC(=O)C1CCC1)c1ccccc1,-2.25% (inactive)
6,O=C(N/N=C/c1c[nH]c2ccccc12)c1cc2ccccc2o1,-9.07% (inactive)
7,COc1ccc2c(C)cc(SCC(=O)NCC3CCCO3)nc2c1 (stereo not drawn),0.454% (inactive)
8,COc1ccc(OCCCC(=O)Nc2cccc(S(=O)(=O)N3CCCCCC3)c2)cc1,-0.774% (inactive)
9,CCN(CC(=O)Nc1c(F)cccc1F)C(=O)c1ccc(Sc2nncn2C)c([N+](=O)[O-])c1,-7.81% (inactive)
10,CCC(C)C(N=C1NS(=O)(=O)c2ccccc21)C(=O)N1CCC(C)CC1 (stereo not drawn),17% (inactive)
11,CS(=O)(=O)N(CC(=O)N1CCCCCC1)c1cccc(Cl)c1Cl,-0.797% (inactive)
12,O=C(NC1CCCCC1)c1ccc(-c2ccc(Cl)cc2)o1,17.9% (inactive)
13,CC(=O)N1c2ccc(S(=O)(=O)N(C)CC(=O)N(C)Cc3ccccc3)cc2CC1C (stereo not drawn),36.2% (active)
14,Cc1cc(C)n2nc(C(=O)OCC(=O)N(C)CC(=O)Nc3ccc(F)cc3)nc2n1,7.08% (inactive)
15,COc1ccc(CC2(CO)CCN(Cc3cnn(C)c3)CC2)cc1,-4.17% (inactive)
16,CNS(=O)(=O)c1cccc(C(=O)OCCCC(=O)c2ccccc2)c1,-4.56% (inactive)
17,CCn1c(SCC(=O)Nc2nccs2)nnc1-c1ccncc1,10.6% (inactive)
18,O=C(c1ccc(Cl)c(S(=O)(=O)N2CCCCCC2)c1)N1CCN(c2ccc(O)cc2)CC1,4.16% (inactive)
19,O=C(CSc1nc2ccccc2c(=O)n1CCCO)NC1CC1,-4.48% (inactive)
20,CCOC(=O)N1CCN(C(=O)c2cc3c(-c4ccc(Cl)cc4)nn(C)c3s2)CC1,5.45% (inactive)
21,COc1ccccc1NS(=O)(=O)c1ccc(C(=O)N2CCN(c3ccccc3O)CC2)cc1,-20.7% (inactive)
22,c1ccc2cc(OCCN3CCCC3)ccc2c1,6.73% (inactive)
23,O=C(CN1C(=O)c2cccnc2Oc2ccc(Cl)cc21)NCCc1ccccc1,10.8% (inactive)
24,CCn1c(COc2ccccc2)nnc1SCC(=O)NCc1ccco1,-10.2% (inactive)

row,SMILES,inhibition
1,O=C(c1cc(-c2ccco2)nc2ccccc12)N(Cc1nnc(-c2ccc(Cl)cc2)o1)C1CC1,-3.48% (inactive)
2,COc1ccc(C2=NN(C(=O)CSc3nnnn3C)C(c3ccco3)C2)cc1 (stereo not drawn),-18.6% (inactive)
3,CN1CCN(CCCCOc2ccccc2-c2ccccc2)CC1,69.9% (active)
4,CN(C)CCCN1C(=O)CSC1c1ccc([N+](=O)[O-])cc1 (stereo not drawn),34% (active)
5,CCn1c(C)c(C)c2cc(C(=O)N3CCN(c4cccc(C)c4C)CC3)ccc21,35.7% (active)
6,Cc1nnc(SCC(=O)N/N=C/c2cn(-c3ccccc3)nc2-c2ccc(F)cc2)n1-c1ccccc1,-8.35% (inactive)
7,Cc1ccnc(NS(=O)(=O)c2ccc(NC(=O)c3ccc(S(=O)(=O)N4CCOCC4)cc3)cc2)n1,-5.53% (inactive)
8,COc1ccc(Cl)cc1NC(=O)CNc1ccccc1F,0.751% (inactive)
9,CCN(Cc1ccccc1)C(=O)Cc1ccc(OC)c(S(=O)(=O)N2CCOCC2)c1,-8.71% (inactive)
10,CN(CC(=O)NC1CCN(Cc2ccccc2)CC1)S(=O)(=O)c1ccc(Cl)s1,68.5% (active)
11,O=S(=O)(c1ccccc1)N(CC(O)CN1CCCCC1)c1ccccc1 (stereo not drawn),-13.9% (inactive)
12,Cc1ccc(S(=O)(=O)N2[C@@H](c3cccc(Cl)c3)C(C(=O)O)=CC[C@H]2c2ccc(Cl)c(Cl)c2)cc1,-1.92% (inactive)
13,CC(C)Oc1ccc(S(=O)(=O)N2CCOCC2)cc1NC(=O)C1CCCC1,-5.29% (inactive)
14,O=C(c1ccco1)N1CCN(CCOc2ccccc2)CC1,61.7% (active)
15,CC(=O)c1ccc(NC(=O)C2CC(=O)Nc3nc4ccccc4n32)cc1 (stereo not drawn),-1.67% (inactive)
16,O=C(COC(=O)CCCN1C(=O)c2cccc3cccc(c23)C1=O)NC1CCS(=O)(=O)C1 (stereo not drawn),1.37% (inactive)
17,CCOc1ccccc1N1CCN(C(=O)COc2ccc3c(C)cc(=O)oc3c2)CC1,20.8% (inactive)
18,O=[N+]([O-])c1ccccc1/C=C/CN1CCCC(CO)C1 (stereo not drawn),35.4% (active)
19,O=C(NCc1ccncc1)c1cccc(NS(=O)(=O)c2ccc(F)c(F)c2)c1,26.4% (inactive)
20,CC(=O)Nc1ccc(OCC(O)CN2CCN(c3ccccc3Cl)CC2)cc1 (stereo not drawn),76.3% (active)
21,CN1CCN(S(=O)(=O)c2ccc(N3CCN(c4ccccc4O)CC3)c([N+](=O)[O-])c2)CC1,6.91% (inactive)
22,S=C(Nc1ccc(Br)cc1Cl)NC1CCN(Cc2ccccc2)CC1,70.2% (active)
23,CCOc1ccc(S(=O)(=O)N2CCCCC2)cc1NC(=O)CN1CCCC1c1cccs1 (stereo not drawn),19.6% (inactive)
24,CC(=O)c1cc(CN2CCC(C(=O)Nc3cccc(-c4cscn4)c3)CC2)cs1,10.7% (inactive)

row,SMILES,inhibition
1,O=C(c1ccc(Cl)nc1)N1CCN(S(=O)(=O)c2ccc3c(c2)OCCO3)CC1,-22.8% (inactive)
2,O=C(NNC(=S)Nc1ccc(Br)cc1Cl)c1ccco1,0.194% (inactive)
3,COc1ccc(C(=O)OCC(=O)Nc2cccc(C(C)=O)c2)cc1OC,113% (active)
4,CC(C)N(Cc1nnc(-c2ccccc2Br)o1)C(=O)c1cc(Cl)nc2ccccc12,-0.847% (inactive)
5,CC(CCc1ccccc1)NC(=O)c1ccc(Br)o1 (stereo not drawn),-19.1% (inactive)
6,CN(C)C1=NC[C@H](Cc2ccccc2)N1CCc1ccc(F)cc1,-4.3% (inactive)
7,COc1ccc(CCNC(=O)c2cnc(Cl)c(Cl)c2)cc1,2.2% (inactive)
8,COc1cc(C#Cc2ccc3cc(CCCO)oc(=O)c3c2)cc(OC)c1,7.69% (inactive)
9,CCOCCCNCc1ccc(OCc2ccc(F)cc2)c(OC)c1,2.04% (inactive)
10,CCc1nn(CCCN2CCN(c3cccc(Cl)c3)CC2)c(=O)n1CCOc1ccccc1,10.2% (inactive) and 47% (active)
11,COc1cccc(OC)c1OCCN1CCN(C(=O)c2ccco2)CC1,63.6% (active)
12,COc1ccccc1CNC(=O)COC(=O)CNS(=O)(=O)c1ccc(NC(C)=O)cc1,4.15% (inactive)
13,CN1C(C(=O)NCC2CC2)CC2Cn3c(nc4ccccc43)C21 (stereo not drawn),6.56% (inactive)
14,N#CCC(=O)Nc1ccc(C(=O)OCC(=O)Nc2sc3c(c2C#N)CCCC3)cc1,-5.79% (inactive)
15,CCCCn1c(N)c(N(CCC(C)C)C(=O)c2ccc(COc3ccccc3)o2)c(=O)[nH]c1=O,-9.11% (inactive)
16,CCc1nnc(NC(=O)c2cc(S(=O)(=O)N3CCCCC3)ccc2C)s1,-4.7% (inactive)
17,O=C(O)CSc1ccc(S(=O)(=O)N2CCCC2)cn1,-7.84% (inactive)
18,C#CCOCCOCCOCCNc1nc(N2CCN(C(=O)Cn3cc(CCCCN)nn3)CC2)nc(N2CCN(C(=O)[C@H](CCCCN)n3cc(CCC(=O)O)nn3)CC2)n1,-10.9% (inactive)
19,Cc1ccc(S(=O)(=O)N2CCN(C(=O)CSc3cc(C)ccc3C)CC2)c(C)c1,12.2% (inactive)
20,O=C(CCNC(=O)c1ccccc1)Nc1nc2ccccc2s1,9.78% (inactive)
21,Cc1ccccc1NC(=O)COc1cccc2c1CCNC2=O,-0.505% (inactive)
22,Cn1c(C(=O)NCCc2ccsc2)cc2c(=O)n(C)c3ccccc3c21,-0.277% (inactive)
23,CCN(CC(=O)NCc1ccc(Cl)cc1)C(=O)CSc1ccccc1,-4.45% (inactive)
24,Cc1ccc(N2C(=O)C3C4C=CC(CC4)C3C2=O)cc1Cl (stereo not drawn),-11.1% (inactive)

row,SMILES,inhibition
1,CC(C(=O)N1CCc2ccccc21)N(C)CC(=O)Nc1ccc(F)cc1 (stereo not drawn),17.3% (inactive)
2,Cc1c(C(=O)Nc2ccccn2)oc2ccc(Br)cc12,-19.8% (inactive)
3,Nc1nnc(SCCN2C(=O)c3ccccc3S2(=O)=O)s1,49.1% (active)
4,Cc1sc2nc(CSCC(=O)NC3CCCCC3)[nH]c(=O)c2c1C,7.49% (inactive)
5,CC(C)(C)Nc1c(N)c(=O)oc2ccccc12,33.7% (active)
6,O=C(CN1C(=O)c2cccnc2Oc2ccc(Cl)cc21)Nc1ccc(F)cc1,32.7% (active)
7,CC(NC(=O)c1ccccc1SCC(=O)N1CCCC1)c1ccccc1 (stereo not drawn),5.13% (inactive)
8,COc1ccc(C2CC(=O)NC(=O)C2)cc1,-28.9% (inactive)
9,COc1ccccc1Nc1nnc(SC(C)C(=O)NC2CC2)s1 (stereo not drawn),-7.77% (inactive)
10,O=C(O)c1ccccc1C(=O)Nc1ccccc1[N+](=O)[O-],7.04% (inactive)
11,Cc1ccc(S(=O)(=O)N2CCCCC2)cc1C(=O)N(C)CC(=O)Nc1cccc(F)c1,31.6% (active)
12,OC(COCC1COc2ccccc2O1)CN1CCN(c2ccc(F)cc2)CC1 (stereo not drawn),2.02% (inactive)
13,Cc1ccccc1C(OCC(O)CN1CCCCC1CCO)c1ccccc1 (stereo not drawn),-4.51% (inactive)
14,COC(=O)C1CCN(C(=O)c2cc(=O)[nH]c3ccccc23)CC1,17.7% (inactive)
15,Cc1ccc(S(=O)(=O)CCC(=O)Nc2nnc(CC(C)C)s2)cc1,-13.3% (inactive)
16,CNC(=O)C1CC(=O)N(c2ccc(OCC(=O)Nc3ccccc3C)cc2)C1 (stereo not drawn),12.9% (inactive)
17,CC(C)COc1ccc(C(=O)OCC(=O)NCCC2=CCCCC2)cc1,5.26% (inactive)
18,CCOC(=O)C1CCN(C(=O)c2cccc(S(=O)(=O)N(CC)c3ccccc3)c2)CC1,14.5% (inactive)
19,COc1cccc(CNC(=O)C(=O)NCCC2CCCCN2S(=O)(=O)c2ccc(C)cc2)c1 (stereo not drawn),-3.22% (inactive)
20,COc1cc(OC)c(N2CC(C(=O)Nc3cc(Cl)ccc3N3CCOCC3)CC2=O)cc1Cl (stereo not drawn),-13.1% (inactive)
21,Cc1ccc(NC(=O)Nc2cc(-c3ccccc3)nn2C)cc1Cl,-13.2% (inactive)
